Our source for the growth values is PubChem BioAssay (NCI).

Among the test systems are DU-145 prostate; K-562 leukemia; MALME-3M melanoma; MDA-MB-231 breast; RXF 393 renal; SF-268 CNS; SF-295 CNS; SF-539 CNS; M14 melanoma; HCT-15 colon; HT29 colon; SNB-75 CNS; SNB-19 CNS; PC-3 prostate; SK-MEL-5 melanoma; UACC-62 melanoma; SK-MEL-28 melanoma.
Assay in all cases: NCI-60 one-dose screen, 48 h (100 = growth as untreated, 0 = no growth, -100 = all killed)
The test system of the next test is UACC-257 melanoma. Conditions: 10 µM unless noted.
The test system of another test is U251 CNS. The settings on record: 10 µM unless noted.
A further test concerns LOX IMVI melanoma. The settings on record: 10 µM unless noted.

About 83,000 compounds went through this panel and 20% of them were active in at least one assay; those are over-represented in the sample as a whole.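 Negative percent growth values reflect cell death: -40 means 40% of the cells present at the start died, and -100 means all died.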 A number with no mark means an inactive call. Active and inactive are the calls of the source. How the source made its calls: active means growth percent below 10; inactive means the rest.

For `C/C=C1\SC(=S)NC1=O`, the growth in the test on DU-145 prostate (10 µM unless noted) is 110%; with K-562 leukemia (10 µM unless noted) it was 117%; in the test with MALME-3M melanoma (10 µM unless noted), 92.9%; in the test with MDA-MB-231 breast (10 µM unless noted), 96.9%; in the test on RXF 393 renal (10 µM unless noted) it was 114%; in the test with SF-268 CNS (10 µM unless noted), 103%. In addition, the growth in the test on SF-295 CNS (10 µM unless noted) was 102%; in the test on SF-539 CNS (10 µM unless noted), 93.9%; in the test with UACC-257 melanoma, 95%; with M14 melanoma (10 µM unless noted), 97.5%; with HCT-15 colon (10 µM unless noted), 98.9%; with HT29 colon (10 µM unless noted) it was 108%. Moreover, the growth in the test with SNB-75 CNS (10 µM unless noted) was 88.5%; in the test with SNB-19 CNS (10 µM unless noted) it was 102%; with U251 CNS, 96.2%; in the test on PC-3 prostate (10 µM unless noted), 95.1%; with SK-MEL-5 melanoma (10 µM unless noted), 99.8%; with UACC-62 melanoma (10 µM unless noted) it was 97.8%. Moreover, the growth with LOX IMVI melanoma is 101%; in the test with SK-MEL-28 melanoma (10 µM unless noted), 107%.
In the case of `O=C(Nc1c(Cl)cccc1Cl)Oc1cccc2cccnc12`, the growth in the test with DU-145 prostate (10 µM) was 82.5%; in the test with DU-145 prostate (100 µM), 49.1%; in the test on K-562 leukemia (10 µM), 11.3%; in the test on K-562 leukemia (100 µM), 11.1%; with MALME-3M melanoma (10 µM), 52.8%; with MALME-3M melanoma (100 µM), 47.5%. Also, the growth with MDA-MB-231 breast (10 µM) was 49.5%; with MDA-MB-231 breast (100 µM), 20.4%; in the test on RXF 393 renal (10 µM) it was 73.3%; in the test with RXF 393 renal (100 µM) it was 64.4%; in the test on SF-268 CNS (10 µM) it was 51.4%; in the test on SF-268 CNS (100 µM), 21.7%. Also, the growth in the test on SF-295 CNS (10 µM) was -11.3% (active); in the test with SF-295 CNS (100 µM) it was 19.6%; with SF-539 CNS (10 µM), 28.2%; with SF-539 CNS (100 µM), 22.9%; in the test on UACC-257 melanoma it was -8.59% [100 µM] (active); with M14 melanoma (10 µM) it was 40%. The growth in the test with M14 melanoma (100 µM) is 12.3%; in the test on HCT-15 colon (10 µM), 27.9%; with HCT-15 colon (100 µM) it was 18.3%; in the test on HT29 colon (10 µM) it was 79.4%; in the test on HT29 colon (100 µM) it was 55.3%; with SNB-75 CNS (10 µM) it was 73.1%. For the same compound, the growth with SNB-75 CNS (100 µM) is 20.8%; in the test with SNB-19 CNS (10 µM) it was 56.4%; in the test on SNB-19 CNS (100 µM) it was 25.8%; in the test on U251 CNS it was 19.5% [100 µM]; in the test with PC-3 prostate (10 µM) it was 41%; in the test on PC-3 prostate (100 µM), 19.3%. For the same compound, the growth in the test with SK-MEL-5 melanoma (10 µM) was 55.9%; in the test on SK-MEL-5 melanoma (100 µM), 14.4%; with UACC-62 melanoma (10 µM), 20.2%; in the test on UACC-62 melanoma (100 µM), -74.8% (active); with SK-MEL-28 melanoma (10 µM), 73.9%; in the test on SK-MEL-28 melanoma (100 µM) it was 38.5%.
Turning to `CCCCCCC(C)c1ccccc1O` (stereo unspecified) (tested in a mixture with another compound), the growth with DU-145 prostate (10 µM unless noted) is 116%; with K-562 leukemia (10 µM unless noted), 106%; in the test on MALME-3M melanoma (10 µM unless noted) it was 106%; in the test with MDA-MB-231 breast (10 µM unless noted), 104%; in the test on RXF 393 renal (10 µM unless noted), 113%; in the test with SF-268 CNS (10 µM unless noted), 112%. The growth was 116% with SF-295 CNS (10 µM unless noted); 99.3% with SF-539 CNS (10 µM unless noted); 117% with UACC-257 melanoma; 111% in the test on M14 melanoma (10 µM unless noted); 105% in the test on HCT-15 colon (10 µM unless noted); 113% in the test with HT29 colon (10 µM unless noted). In addition, the growth is 128% in the test with SNB-75 CNS (10 µM unless noted); 106% in the test with SNB-19 CNS (10 µM unless noted); 104% in the test on U251 CNS; 94.8% in the test with PC-3 prostate (10 µM unless noted); 111% with SK-MEL-5 melanoma (10 µM unless noted); 99.6% with UACC-62 melanoma (10 µM unless noted). The values for the growth in the test on LOX IMVI melanoma and with SK-MEL-28 melanoma (10 µM unless noted) were 95.8% and 111%, respectively.
`COC(=O)c1nc(=S)[nH]c(C(=O)OC)c1C(=O)c1ccccn1`: the growth was 39.5% in the test with DU-145 prostate (10 µM unless noted); 17.7% in the test on K-562 leukemia (10 µM unless noted); 30.7% with MALME-3M melanoma (10 µM unless noted); 33.6% in the test with MDA-MB-231 breast (10 µM unless noted); 43.2% in the test on RXF 393 renal (10 µM unless noted); 34.3% in the test on SF-268 CNS (10 µM unless noted). Moreover, the growth in the test with SF-295 CNS (10 µM unless noted) was -1.15% (active); in the test on SF-539 CNS (10 µM unless noted), 15.6%; with UACC-257 melanoma, 75.7%; in the test with M14 melanoma (10 µM unless noted), 17.9%; with HCT-15 colon (10 µM unless noted) it was 16.8%; in the test with HT29 colon (10 µM unless noted) it was 34.5%. Moreover, the growth with SNB-75 CNS (10 µM unless noted) was 57.2%; in the test with SNB-19 CNS (10 µM unless noted), 43.1%; with U251 CNS, 31%; with PC-3 prostate (10 µM unless noted) it was 31.1%; with SK-MEL-5 melanoma (10 µM unless noted), -26.2% (active); in the test on UACC-62 melanoma (10 µM unless noted) it was 11.9%. The figures for the growth in the test on LOX IMVI melanoma and with SK-MEL-28 melanoma (10 µM unless noted) were 10.2% and 38.1%, respectively.
For the compound `NC(N)=N/N=C/c1ccc([N+](=O)[O-])o1`, the growth in the test with DU-145 prostate (10 µM unless noted) is 91.5%; in the test with K-562 leukemia (10 µM unless noted), 94.6%; in the test on MALME-3M melanoma (10 µM unless noted) it was 68.1%; with MDA-MB-231 breast (10 µM unless noted), 105%; in the test on RXF 393 renal (10 µM unless noted), 95.7%; in the test with SF-268 CNS (10 µM unless noted) it was 90.3%. The growth in the test with SF-295 CNS (10 µM unless noted) is 93.4%; with SF-539 CNS (10 µM unless noted) it was 104%; in the test with UACC-257 melanoma, 67.1%; in the test on M14 melanoma (10 µM unless noted), 99.1%; in the test on HCT-15 colon (10 µM unless noted) it was 68.1%; in the test with HT29 colon (10 µM unless noted), 33.2%. Besides, the growth in the test on SNB-75 CNS (10 µM unless noted) was 106%; with SNB-19 CNS (10 µM unless noted) it was 99.9%; in the test on U251 CNS, 80.8%; in the test with PC-3 prostate (10 µM unless noted) it was 90%; with SK-MEL-5 melanoma (10 µM unless noted), 90.4%; in the test with UACC-62 melanoma (10 µM unless noted), 92.9%. Further, the growth in the test on LOX IMVI melanoma is 82.1%; in the test with SK-MEL-28 melanoma (10 µM unless noted), 114%.
As for `O=C1C=CC(=O)N1C1c2ccccc2-c2ccccc21`, the growth with DU-145 prostate (10 µM unless noted) was 103%; in the test on K-562 leukemia (10 µM unless noted), 18.5%; in the test on MALME-3M melanoma (10 µM unless noted), 90.1%; with MDA-MB-231 breast (10 µM unless noted) it was 97.9%; with RXF 393 renal (10 µM unless noted) it was 80.5%; with SF-268 CNS (10 µM unless noted), 102%. For the same compound, the growth with SF-295 CNS (10 µM unless noted) was 99.5%; with SF-539 CNS (10 µM unless noted), 98.3%; in the test with UACC-257 melanoma it was 85.7%; in the test with M14 melanoma (10 µM unless noted) it was 96.5%; with HCT-15 colon (10 µM unless noted), 61.6%; in the test on HT29 colon (10 µM unless noted) it was 92.9%. In addition, the growth with SNB-75 CNS (10 µM unless noted) is 74.9%; in the test with SNB-19 CNS (10 µM unless noted) it was 105%; with U251 CNS, 92.8%; in the test on PC-3 prostate (10 µM unless noted), 94.1%; in the test on SK-MEL-5 melanoma (10 µM unless noted) it was 105%; with UACC-62 melanoma (10 µM unless noted), 102%. The values for the growth with LOX IMVI melanoma and in the test with SK-MEL-28 melanoma (10 µM unless noted) were 93.9% and 104%, respectively.
Regarding `CCC(=O)Sc1ccccc1C(=O)Nc1ccc(Cl)cc1`, the growth in the test with DU-145 prostate (10 µM unless noted) is 74.3%; in the test on K-562 leukemia (10 µM unless noted), 19.4%; with MALME-3M melanoma (10 µM unless noted), 6.61% (active); with MDA-MB-231 breast (10 µM unless noted) it was 67.2%; in the test on RXF 393 renal (10 µM unless noted), 88.2%; in the test on SF-268 CNS (10 µM unless noted) it was 56.4%. Further, the growth was 35.5% in the test with SF-295 CNS (10 µM unless noted); 49.7% in the test on SF-539 CNS (10 µM unless noted); 94.7% in the test on UACC-257 melanoma; 42.4% in the test with M14 melanoma (10 µM unless noted); 46% in the test with HCT-15 colon (10 µM unless noted); 17% in the test with HT29 colon (10 µM unless noted). In addition, the growth was 76.7% in the test with SNB-75 CNS (10 µM unless noted); 76.1% in the test with SNB-19 CNS (10 µM unless noted); 36.5% in the test with U251 CNS; 66.9% in the test with PC-3 prostate (10 µM unless noted); 25.2% with SK-MEL-5 melanoma (10 µM unless noted); 54.1% in the test on UACC-62 melanoma (10 µM unless noted). The growth with LOX IMVI melanoma is 42.2%; with SK-MEL-28 melanoma (10 µM unless noted) it was 49.8%.
